Values joined by “and” are separate entries in the source; they are usually repeats but may differ in a detail not shown here. Equal entries are not always repeated. Records with an inconclusive call do not appear. The source holds several records for some structures; these can differ, active in one and inactive in another. Active and inactive are the calls of the source. The call rests on the fitted dose curve; in most records, active means well fitted curve in the direction sought with a large enough effect; inconclusive means small, poorly fitted or top-dose-only effect, or another doubt; inactive means no such curve, though single readings can be large; an effect the other way counts as inactive or inconclusive.
Tests used:
CRL-7250 = normal cell line; test: Cytotoxic Profiling of Annotated Libraries Using Quantitative High-Throughput Screening (AID 1296008); settings: Five cell lines viability, CellTiter-Glo ATP luminescence, 48-72 h; max response: stronger effect = lower value; further: nearly all actives have a fitted effect of over 60% in size; on max response: on the % scale 0 is the no-effect control and ±100 the full control effect
Summary of the method: (§1)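 Cytotoxicity was measured as CellTiter-Glo ATP luminescence, read after 10 min at room temperature. Compound treatment of the cells lasted 48 or 72 hr at 37 degrees Celsius in a qHTS format.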

HEK293 = test: as above; settings: Five cell lines viability, CellTiter-Glo ATP luminescence, 48-72 h; max response: stronger effect = lower value
Summary of the method: as §1

HaCat [1] = test: as above; settings: Five cell lines viability, CellTiter-Glo ATP luminescence, 48-72 h; max response: stronger effect = lower value
Summary of the method: as §1

KB-3-1 = test: as above; settings: Five cell lines viability, CellTiter-Glo ATP luminescence, 48-72 h; max response: stronger effect = lower value
Summary of the method: as §1

NIH3T3 [2] = test: as above; settings: Five cell lines viability, CellTiter-Glo ATP luminescence, 48-72 h; max response: stronger effect = lower value
Summary of the method: as §1

HACAT [3] = test: qHTS assay to identify novel small-molecules to repurpose for Merkel cell carcinoma treatment (AID 1296009); settings: MCC and control cell lines, CellTiter-Glo viability, 72 h; at 44.8 µM (top of the series) unless noted; further: nearly all actives have a fitted effect of over 60% in size
Summary of the method: (§2)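 Cell viability measured by CellTiter-Glo following 72 hr compound treatment at 37 degree celsius, with NPC and MIPE libraries tested in 8- and 11-point concentration series.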

MCC-13 = test: as above; settings: MCC and control cell lines, CellTiter-Glo viability, 72 h; series mostly up to 46 µM
Summary of the method: as §2

MCC-26 = test: as above; settings: MCC and control cell lines, CellTiter-Glo viability, 72 h; series mostly up to 46 µM
Summary of the method: as §2

MKL-1 = test: as above; settings: MCC and control cell lines, CellTiter-Glo viability, 72 h; series mostly up to 46 µM
Summary of the method: as §2

MKL-2 = test: as above; settings: MCC and control cell lines, CellTiter-Glo viability, 72 h; series mostly up to 46 µM
Summary of the method: as §2

UISO = test: as above; settings: MCC and control cell lines, CellTiter-Glo viability, 72 h; series mostly up to 46 µM
Summary of the method: as §2

WaGa = test: as above; settings: MCC and control cell lines, CellTiter-Glo viability, 72 h; series mostly up to 46 µM
Summary of the method: as §2

TAB109 = test: qHTS profiling for inhibitors of Plasmodium falciparum proliferation (AID 504749); further: nearly all actives have a fitted effect of over 60% in size; settings: P. falciparum in erythrocytes, SYBR Green DNA, 72 h; series mostly up to 28.7 µM
Summary of the method: (§3)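 In a 72 h erythrocytic culture (37 C, humidified, 5% CO2) at 2.5% hematocrit and 0.3% starting parasitemia, compounds were tested; SYBR Green I in detergent lysis buffer stained parasite DNA overnight.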

TAB113 = test: as above; settings: P. falciparum in erythrocytes, SYBR Green DNA, 72 h; series mostly up to 28.7 µM
Summary of the method: as §3

TAB165 = test: as above; settings: P. falciparum in erythrocytes, SYBR Green DNA, 72 h; series mostly up to 28.7 µM
Summary of the method: as §3

W2 = test: as above; settings: P. falciparum in erythrocytes, SYBR Green DNA, 72 h; series mostly up to 28.7 µM
Summary of the method: as §3

C33A = test: Primary qHTS to identify gynecologic anti-cancer compounds using libraries of approved drugs and bioactive compounds (AID 1345084); settings: Gynecologic cancer cell panel viability, ATPlite luminescence, 48 h; series mostly up to 57.5 µM; further: nearly all actives have a fitted effect of over 55% in size
Summary of the method: (§4)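 In this quantitative HTS, cell killing is estimated from loss of ATP-dependent luciferase light. Cells see five compound concentrations over a 48 h exposure.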

HEK293T = test: qHTS assay to identify novel small-molecules to repurpose for Merkel cell carcinoma treatment (AID 1296009); settings: MCC and control cell lines, CellTiter-Glo viability, 72 h; at 44.8 µM (top of the series) unless noted; further: nearly all actives have a fitted effect of over 60% in size
Summary of the method: as §2

NIH3T3 [4] = test: as above; settings: MCC and control cell lines, CellTiter-Glo viability, 72 h; at 44.8 µM (top of the series) unless noted
Summary of the method: as §2

CAOV3 = test: Primary qHTS to identify gynecologic anti-cancer compounds using libraries of approved drugs and bioactive compounds (AID 1345084); settings: Gynecologic cancer cell panel viability, ATPlite luminescence, 48 h; series mostly up to 57.5 µM; further: nearly all actives have a fitted effect of over 55% in size
Summary of the method: as §4
Potency means the concentration at half of the fitted maximal effect.

O=c1c(O)c(-c2cc(O)c(O)c(O)c2)oc2cc(O)cc(O)c12
inactive: max response (CRL-7250) 3.08% | max response (HEK293) -2.69% | outcome (HaCat [1]) | max response (KB-3-1) 2.62% | max response (NIH3T3 [2]) -26.9% | outcome (HACAT [3]) | Potency (MCC-13) | Potency (MCC-26) | Potency (MKL-1) | Potency (MKL-2) | Potency (UISO) | Potency (WaGa)

CC(S)C(=O)NCC(=O)O (stereo not given)
inactive: Potency (TAB109) | Potency (TAB113) | Potency (TAB165) | Potency (W2) | outcome (CRL-7250) | max response (HEK293) -0.0067% and -3.71% | max response (HaCat [1]) -2.01% | outcome (HaCat [1]) | max response (KB-3-1) 5.7% | max response (NIH3T3 [2]) 0.885% and -1.07% | outcome (HACAT [3]) | Potency (MCC-13) | Potency (MCC-26) | Potency (MKL-1) | Potency (MKL-2) | Potency (UISO) | Potency (WaGa) | Potency (C33A)

O=C(c1ccccc1)c1ccc2n1CCC2C(=O)O (stereo not given)
inactive: max response (CRL-7250) -6.97% and 1.24% | max response (HEK293) 1.29% and -15.1% | outcome (HaCat [1]) | max response (KB-3-1) 1.88% and -12.7% and 3.64% | max response (NIH3T3 [2]) -2.4% and -6.59% | outcome (HACAT [3]) | Potency (MCC-13) | Potency (MCC-26) | Potency (MKL-1) | Potency (MKL-2) | Potency (UISO) | Potency (WaGa) | Potency (C33A)

O=C(NCCO[N+](=O)[O-])c1cccnc1
inactive: Potency (TAB109) | Potency (TAB113) | Potency (TAB165) | Potency (W2) | max response (CRL-7250) -0.661% and -5.95% | outcome (HEK293) | max response (HaCat [1]) 4.19% | outcome (HaCat [1]) | outcome (KB-3-1) | outcome (NIH3T3 [2]) | outcome (HACAT [3]) | outcome (HEK293T) | Potency (MCC-13) | Potency (MCC-26) | Potency (MKL-1) | Potency (MKL-2) | outcome (NIH3T3 [4]) | Potency (UISO) | Potency (WaGa) | Potency (C33A)

N[C@@H](Cc1cc(I)c(Oc2cc(I)c(O)c(I)c2)c(I)c1)C(=O)O
inactive: Potency (TAB109) | Potency (TAB113) | Potency (TAB165) | Potency (W2) | max response (CRL-7250) 0.853% and -3.78% and 2.29% | max response (HEK293) 0.988% and -21.3% and 2.79% | max response (HaCat [1]) -2.11% | outcome (HaCat [1]) | max response (NIH3T3 [2]) -14.5% | outcome (NIH3T3 [2]) | outcome (HACAT [3]) | Potency (MCC-13) | Potency (MCC-26) | Potency (MKL-1) | Potency (MKL-2) | outcome (NIH3T3 [4]) | Potency (UISO) | Potency (WaGa) | Potency (C33A) | Potency (CAOV3)

c1ccc2[nH]c(-c3cscn3)nc2c1
inactive: Potency (TAB109) | Potency (TAB113) | Potency (TAB165) | Potency (W2) | max response (CRL-7250) -2.24% and 4.16% | max response (HEK293) -22.6% and -4.05% | max response (HaCat [1]) -3.12% | outcome (HaCat [1]) | max response (KB-3-1) -14.9% and 2.26% | max response (NIH3T3 [2]) 2.11% and -9.05% | outcome (HACAT [3]) | Potency (MCC-13) | Potency (MCC-26) | Potency (MKL-1) | Potency (MKL-2) | Potency (UISO) | Potency (WaGa) | Potency (C33A)

CN1CCC(=C2c3ccccc3CCc3sccc32)CC1
inactive: max response (CRL-7250) -8.84% and -2.17% | outcome (HaCat [1]) | max response (KB-3-1) -12.2% and -19.3% | max response (NIH3T3 [2]) 2.3% | outcome (NIH3T3 [2]) | outcome (HACAT [3]) | Potency (MCC-13) | Potency (MCC-26) | Potency (MKL-1) | outcome (NIH3T3 [4]) | Potency (UISO) | Potency (WaGa)
active: Potency (TAB165) 4.47 µM | Potency (W2) 1.51 µM | Potency (HEK293) 26.4 µM and 10.6 µM

O=C(NOCC1CC1)c1ccc(F)c(F)c1Nc1ccc(I)cc1Cl
inactive: max response (CRL-7250) -12.6% | max response (HaCat [1]) -17.9% | Potency (MCC-26) | Potency (C33A) | Potency (CAOV3)
active: Potency (HEK293) 18.7 µM | Potency (HaCat [1]) 26.6 µM | Potency (MKL-1) 18.8 µM and 20.9 µM | Potency (UISO) 15 µM | Potency (WaGa) 15 µM

Cc1cc(=O)oc2cc(O)ccc12
inactive: Potency (W2) | max response (CRL-7250) 4.43% and 2.39% | max response (HEK293) 4.56% | outcome (HEK293) | max response (HaCat [1]) 1.05% and -3.2% | max response (KB-3-1) 2.35% and 1.97% | max response (NIH3T3 [2]) -7.66% and -0.637% | outcome (HEK293T) | Potency (MCC-13) | Potency (MCC-26) | Potency (MKL-1) | Potency (MKL-2) | Potency (UISO) | Potency (WaGa) | Potency (C33A)
active: Potency (TAB113) 1 µM

CC(C)c1ccc2oc3nc(N)c(C(=O)O)cc3c(=O)c2c1
inactive: Potency (TAB109) | Potency (TAB165) | outcome (CRL-7250) | max response (HEK293) 4.19% and -0.504% | max response (HaCat [1]) -17.6% | outcome (HaCat [1]) | max response (NIH3T3 [2]) -24.8% and -20.9% | outcome (HACAT [3]) | Potency (MCC-13) | Potency (MCC-26) | Potency (MKL-1) | Potency (MKL-2) | Potency (UISO) | Potency (WaGa)
active: Potency (C33A) 8.91 µM | Potency (CAOV3) 6.31 µM

CCN(CC)CCOc1ccc(Cc2ccccc2)cc1
active: Potency (HEK293) 8.33 µM
inactive: Potency (TAB109) | Potency (TAB113) | Potency (TAB165) | max response (CRL-7250) -29.7% | max response (HaCat [1]) -17.2% | outcome (HaCat [1]) | max response (KB-3-1) -7.39% and -3.92% | max response (NIH3T3 [2]) -6.6% | outcome (HACAT [3]) | Potency (MCC-13) | Potency (MCC-26) | Potency (MKL-1) | Potency (MKL-2) | Potency (UISO) | Potency (WaGa) | Potency (C33A)

From PubChem BioAssay (NCATS)
